GRK2 aptamer HTS = human GRK2 inhibition via aptamer displacement | actives 0.59% (n = 330,000) | bead flow cytometry, FAM-aptamer displacement from GRK2 | AID 488847 | inhibition of aptamer binding, % at 10 µM | P25098;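 active means inhibition of aptamer binding above 40%, roughly 3 SD of noise, on plates passing a quality check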;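 further: median bead fluorescence of bound FAM aptamer so fluorescent compounds give negative values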
Target sequence (P25098 whole entry, looked up): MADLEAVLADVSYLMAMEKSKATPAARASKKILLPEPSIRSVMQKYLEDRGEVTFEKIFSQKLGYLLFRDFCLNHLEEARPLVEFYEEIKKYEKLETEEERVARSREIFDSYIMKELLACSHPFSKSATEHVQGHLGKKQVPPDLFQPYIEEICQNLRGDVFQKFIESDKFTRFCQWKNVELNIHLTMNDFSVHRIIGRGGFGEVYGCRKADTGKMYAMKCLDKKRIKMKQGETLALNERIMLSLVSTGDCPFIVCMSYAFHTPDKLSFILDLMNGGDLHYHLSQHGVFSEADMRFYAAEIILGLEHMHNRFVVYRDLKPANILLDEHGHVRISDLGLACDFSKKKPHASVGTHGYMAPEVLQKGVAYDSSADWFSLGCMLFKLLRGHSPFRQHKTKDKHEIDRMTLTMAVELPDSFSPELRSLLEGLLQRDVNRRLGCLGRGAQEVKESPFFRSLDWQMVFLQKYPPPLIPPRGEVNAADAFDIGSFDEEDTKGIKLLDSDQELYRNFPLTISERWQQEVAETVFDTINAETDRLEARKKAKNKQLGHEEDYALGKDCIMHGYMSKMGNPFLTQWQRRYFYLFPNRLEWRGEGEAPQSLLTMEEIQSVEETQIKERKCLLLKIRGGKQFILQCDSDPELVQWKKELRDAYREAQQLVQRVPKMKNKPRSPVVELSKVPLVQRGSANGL
TLR4 MyD88 comp = blocks binding of human TLR4 to MyD88 | actives 0.18% (n = 200,000) | inhibition, % at 8.4 µM | O00206+Q99836 | AID 861 | HeLa CL3-4 TLR4/MyD88 BLA complementation, FRET ratio; in the data active means inhibition above about 25%
ANO1 block = mouse TMEM16A channel inhibition, primary screen | Q8BHY3 | HEK293 TMEM16A/YFP iodide influx fluorescence, ionomycin | normalized B-score (activity score, 25-100; higher = stronger inhibition) at 10 µM | actives 1.2% (n = 310,000) | AID 588511;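 active means ratio plate-corrected score three or more library SD toward inhibition, starting fluorescence score within five deviations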;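 further: score derived from kinetic fluorescence span divided by baseline fluorescence per well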
ANO1 activ = activators or potentiators of mouse TMEM16A chloride channel | Q8BHY3 | HEK293 TMEM16A/YFP-H148Q/I152L, iodide quench fluorescence; hits give low values | B-score at 10 µM | actives 0.3% (n = 340,000) | AID 623877;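 active means fluorescence-ratio B-score plate-corrected deviation score at least 3 library SD below zero, with starting fluorescence score within 5 deviations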;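 further: channel opened by trigger with iodide after compound preincubation; score built on the fluorescence ratio of max minus min over baseline; more negative score means more quench and so TMEM16A activation or potentiation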
NOD2-RIPK2 inh = inhibitors of human NOD2-RIPK2 interaction | actives 0.38% (n = 360,000) | inhibition, % at 4.98 µM | O43353 | CHO BLA complementation NOD2-RIPK2, CCF4 ratio | AID 624267; in the data active means inhibition above about 21%
TLR9-MyD88 block = TLR9-MyD88 interaction inhibition; inhibition, % at 4.98 µM; actives 0.21% (n = 340,000); Q9NR96+Q99836; CHO BLA complementation TLR9-MyD88, CCF4 FRET ratio;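 active means inhibition above the mean over all tested compounds plus 3 SD, cut at about 21% in these data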
GRK2 inh confirm = human GRK2 inhibition confirmation, cherry pick 1; shares compounds with GRK2 aptamer HTS; bead-bound GRK2, FAM-aptamer displacement, flow cytometry; aptamer displacement, % at 10 µM; actives 4% (n = 2,000);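 active means aptamer displacement above 40%, near three times the noise of non-fluorescent compounds, on plates passing quality checks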;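 further: negative values mostly reflect intrinsic compound fluorescence rather than true enhancement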
Aptamer quench = fluorescent aptamer quenching in GRK2 counter-screen dose response. shares compounds with GRK2 aptamer HTS. Fluorescent RNA aptamer beads, flow cytometry; hits give high values. fluorescence change (kMESF span), kMESF (concentration not given with the values). 110 tested, under 10 active. AID 504521;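 active means compounds whose bead fluorescence drops by more than 37 kMESF across the dose range, marking them as dye quenchers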
FAM quench CP1 = aptamer fluorescence quenching in GRK2 counter-screen; shares compounds with GRK2 aptamer HTS; Carboxyfluorescein RNA aptamer on beads, flow cytometry quenching; hits give low values; fluorescence response (% of DMSO), % at 10 µM; 2,000 tested, under 10 active; AID 504580;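 active means compounds that quench the bead-bound fluorescent RNA probe, cutting fluorescence to under half of the solvent control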;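 further: counterscreen run without GRK2 so only probe quenching by compound is measured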
GRK2 confirm 2 = human GRK2 inhibition confirmation, cherry pick 2. AID 504782. bead-bound GRK2, FAM-aptamer displacement, flow cytometry. 360 tested, under 10 active. inhibition of aptamer binding, % at 10 µM. shares compounds with GRK2 aptamer HTS;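 active means inhibition of aptamer binding above 40%, about triple the noise seen with nonglowing compounds, on plates passing quality control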;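 further: negative values mostly come from compounds that fluoresce themselves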
FAM quench CP2 = quenches fluorescent RNA aptamer, GRK2 hit artifact; shares compounds with GRK2 aptamer HTS; 360 tested, under 10 active; carboxyfluorescein RNA aptamer beads, flow cytometry quenching; hits give low values; fluorescence response vs DMSO, % at 10 µM; AID 588494;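 active means response vs DMSO under 50%, meaning signal dropped by over half, treated as fluorescence quencher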;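 further: labelled aptamer on streptavidin beads without GRK2 as a quench counter-screen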
Of the large screens only hits and unclear results are named; the others gave an inactive call (follow-up assays come after a bar, where shown). Sampled rows, rich in hits. Any-hit rate of the full collection: about 2.2%.

O=C(/C=C/c1ccco1)Nc1ccc(-c2nc3ccccc3[nH]2)cc1	GRK2 aptamer HTS 49.0 | GRK2 inh confirm inactive | FAM quench CP1 inactive
CC(C)C[C@H](NC(=O)C1CCN(C(=O)[C@H](Cc2ccccc2)NC(=O)OC(C)(C)C)CC1)C(=O)O	none (no result: TLR4 MyD88 comp)
Cn1c(=O)oc2cc(S(=O)(=O)NCc3ccccn3)ccc21	GRK2 aptamer HTS 52.0 | GRK2 inh confirm inactive | FAM quench CP1 inactive
c1ccc(CCCNc2ncnc3nc[nH]c23)cc1	none
COc1ccc(OC)c(NC(=O)CCS(=O)(=O)c2cc3c(cc2C)NC(=O)CO3)c1	none (no result: TLR4 MyD88 comp) | GRK2 confirm 2 inactive | FAM quench CP2 inactive
CC(NC(=O)c1cccc(S(=O)(=O)N2CCN(C)CC2)c1)c1ccc(Cl)cc1Cl (centres undefined)	GRK2 aptamer HTS 75.0 (no result: TLR4 MyD88 comp) | GRK2 inh confirm inactive | FAM quench CP1 inactive
COCCSc1nnc(NC(=O)CCS(=O)(=O)c2ccccc2)s1	none (no result: TLR4 MyD88 comp) | GRK2 inh confirm inactive | FAM quench CP1 inactive
COc1ccc(C2=NO[C@@H]3C(=O)N(c4cccc(C)c4C)C(=O)[C@H]23)cc1OC	none | GRK2 confirm 2 inactive | FAM quench CP2 inactive
COc1ccccc1C(=O)NCCCNC(=O)c1cccnc1	none (no result: TLR4 MyD88 comp)
O=C(O)CC(CC(=O)Nc1nncs1)c1ccccc1 (centres undefined)	GRK2 aptamer HTS 49 | GRK2 inh confirm inactive | FAM quench CP1 inactive
C[C@H]1[C@@H](Cc2cc(Cl)cc(Cl)c2)N(c2ccccc2)c2ccccc2CN1Cc1ccccc1	none (no result: GRK2 aptamer HTS, TLR4 MyD88 comp, ANO1 block, ANO1 activ, TLR9-MyD88 block)
CN(C)CCNC(=O)c1cccc(-c2cnc3c(NC=O)cc(-c4ccc(F)cc4)cn23)c1	none (no result: GRK2 aptamer HTS, TLR4 MyD88 comp, ANO1 block, ANO1 activ, TLR9-MyD88 block)
Oc1c(Br)cc(Br)cc1C=NCc1ccc(F)cc1	GRK2 aptamer HTS 41.0 | GRK2 inh confirm inactive | FAM quench CP1 inactive
CCCCC(=O)Nc1nnc(CCc2ccccc2)s1	GRK2 aptamer HTS 99 (no result: TLR4 MyD88 comp) | GRK2 inh confirm inactive | FAM quench CP1 inactive
CCNc1nc(OC)nc(N2CCC(Cc3ccccc3)CC2)n1	GRK2 aptamer HTS 100.0 | GRK2 confirm 2 inactive | FAM quench CP2 inactive
Cc1ccc(CNc2nc(C)c(C(=O)N(C)C)s2)cc1	none (no result: TLR4 MyD88 comp)
CC(C)c1ccccc1NC(=O)Nc1nnc([C@H]2C[C@H](O)[C@@H](CO)O2)s1	none (no result: GRK2 aptamer HTS, TLR4 MyD88 comp, ANO1 block, ANO1 activ, TLR9-MyD88 block)
O=C(CCN1C(=O)C2C3CC(C(Br)C3Br)C2C1=O)OCC(=O)c1cccc([N+](=O)[O-])c1 (centres undefined)	none (no result: TLR4 MyD88 comp)
Nc1nc2c(nc(N3CCCCC3)n2[C@@H]2O[C@H](CO)[C@@H](O)[C@H]2O)c(=O)[nH]1	GRK2 aptamer HTS 93 (no result: TLR4 MyD88 comp) | GRK2 inh confirm inactive | FAM quench CP1 inactive
S=c1[nH]nc(-c2ccncc2)n1Cc1ccccc1	none
CCSc1ccccc1C(=O)NCCCn1ccnc1	none
Cc1ccc(OCC(=O)NC2=NCCS2)cc1	none
COc1ccccc1NC(=O)c1ccccc1Oc1ccccc1	GRK2 aptamer HTS 41 (no result: TLR4 MyD88 comp) | GRK2 inh confirm inactive | FAM quench CP1 inactive
COc1ccc2nc(Nc3nc(CSc4nnnn4-c4ccccc4)cc(=O)[nH]3)nc(C)c2c1	GRK2 aptamer HTS 46.0 | GRK2 inh confirm inactive | FAM quench CP1 inactive
Cc1ccc(-c2nn(-c3ccccc3)cc2/C=C/C(=O)OCC(=O)NC2CC2)o1	GRK2 aptamer HTS 78 | GRK2 inh confirm inactive | FAM quench CP1 inactive
O=C(NC1CCCC1)c1cc2nc(-c3ccccc3)cc(-c3ccccc3)n2n1	none (no result: TLR4 MyD88 comp)
CC(=O)Nc1ccc(C(=O)Nc2cccc(S(=O)(=O)N(C)c3ccccc3)c2)cc1	none (no result: TLR4 MyD88 comp, ANO1 block)
C=CCN(c1ccccc1)S(=O)(=O)c1cccc(C(=O)NCc2ccncc2)c1	none (no result: TLR4 MyD88 comp)
CC(Sc1ccc(Cl)cc1)C(=O)NNC(=O)c1ccco1 (centres undefined)	none (no result: TLR4 MyD88 comp, ANO1 block)
CC(=O)Oc1ccc(C23c4ccccc4C2(OC(C)=O)c2cc(OC(C)=O)ccc23)cc1 (centres undefined)	none (no result: GRK2 aptamer HTS, TLR4 MyD88 comp, ANO1 block)
COc1ccc(S(=O)(=O)CCC(=O)Nc2cc(C)ccc2OC)cc1	none | GRK2 confirm 2 inactive | FAM quench CP2 inactive
CC12CCC3C(CCC4N(CCO)CCC34C)C1CCC2O (centres undefined)	GRK2 aptamer HTS 49 (no result: TLR4 MyD88 comp) | GRK2 inh confirm inactive | FAM quench CP1 inactive
Cc1ccccc1Cn1nc(C)c(NC(=O)c2cc3n(n2)C(C(F)F)CC(C(F)F)N3)c1C (centres undefined)	GRK2 aptamer HTS 98 | GRK2 inh confirm inactive | FAM quench CP1 inactive
Nc1nc2c(ccc3ccccc32)s1	none (no result: TLR4 MyD88 comp) | GRK2 confirm 2 inactive | FAM quench CP2 inactive
S=C(NCCc1ccccc1)N1CCc2ccccc2C1	GRK2 aptamer HTS 95.0 | GRK2 inh confirm inactive | FAM quench CP1 inactive
CC(C)Cc1ccc(C#N)c(SCC(N)=O)n1	GRK2 aptamer HTS 75.0 | GRK2 inh confirm inactive | FAM quench CP1 inactive
CCOCCc1nnc(NC(=O)C(C)Oc2ccccc2)s1 (centres undefined)	none
CNc1cc(N2CCN(S(=O)(=O)N(C)C)CC2)ccc1[N+](=O)[O-]	GRK2 aptamer HTS 73.0 | GRK2 inh confirm inactive | FAM quench CP1 inactive
Cc1c(NS(=O)(=O)c2cccc(C(=O)NC(C)c3ccccc3)c2)c(=O)n(-c2ccccc2)n1C (centres undefined)	none (no result: GRK2 aptamer HTS, TLR4 MyD88 comp, ANO1 block) | GRK2 inh confirm inactive | FAM quench CP1 inactive
CC(C)(C)C1CCc2c(C(=O)NNC(=O)CCCC(=O)O)csc2C1 (centres undefined)	GRK2 aptamer HTS 97 | GRK2 inh confirm inactive | FAM quench CP1 inactive
CCOC(=O)N1CCN(C(=O)C[C@@H]2C[C@@]3(C(=O)OC)CC(C)(C)CC=C3N(Cc3ccccc3)C2=O)CC1	none (no result: GRK2 aptamer HTS, TLR4 MyD88 comp, ANO1 block, ANO1 activ, TLR9-MyD88 block)
O=C(COC(=O)c1cc(Cl)nc(Cl)c1)NCc1ccc2c(c1)OCO2	none (no result: TLR4 MyD88 comp, ANO1 block)
CCOCCCNC(=O)c1ccc(N2CCCC2)c(NS(=O)(=O)c2ccc(C)cc2)c1	GRK2 aptamer HTS 96 | GRK2 inh confirm inactive | FAM quench CP1 inactive
COC(=O)[C@H](Cc1ccccc1)NC(=O)N1CCCCCC1	none (no result: TLR4 MyD88 comp) | GRK2 inh confirm inactive | FAM quench CP1 inactive
CC(=O)Nc1ccc(N2CCN(c3ccc(F)cc3)CC2)cc1	none (no result: TLR4 MyD88 comp) | GRK2 inh confirm inactive | FAM quench CP1 inactive
COC(=O)c1ccsc1NC(=O)CCS(=O)(=O)c1ccc(Cl)cc1	none (no result: TLR4 MyD88 comp) | GRK2 confirm 2 inactive | FAM quench CP2 inactive
